Compound activity from PubChem.
TIM10 inh = inhibits growth of TIM10 yeast strain. inhibition, % at 10 µM. AID 463195. S. cerevisiae TIM10 strain growth, BacTiter-Glo luminescence, 24 h. actives 1.4% (n = 330,000);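 active means inhibition of 40% or more at the single tested concentration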;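 further: wild-type TIM10 isogenic control strain grown at permissive 25 °C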
V-ATPase pH = yeast V-ATPase proton transport regulation by pHLuorin; actives 0.37% (n = 350,000); S. cerevisiae, pHLuorin cytosolic pH fluorescence; response, % at 10 µM; in the data active means response mostly above about 7.3%, no sharp cut-off; inactive means mostly below about 5.4%; further: actives read high
SKKanGAS inh = blocks kanamycin growth of S. pyogenes SKKanGAS strain; inhibition, % at 7.5 µM; actives 1.3% (n = 300,000); AID 1662; BacTiter-Glo, 6 h;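 active means mean replicate score, as percent of positive control median, at least 50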;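 further: strain carries kanamycin resistance gene driven by streptokinase promoter and grows in 40 µg/ml kanamycin; loss of luminescence reflects streptokinase promoter inhibition or plain growth inhibition; 0% = median of DMSO wells and 100% = positive control at its reference dose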
PfHsp90 yeast 2 = growth inhibition of yeast expressing Plasmodium Hsp90; actives 0.32% (n = 310,000); S. cerevisiae expressing PfHsp90, BacTiter-Glo ATP, 48 h; yeast lacking PDR1 and PDR3 efflux regulators; inhibition, % at 9.4 µM; AID 504621;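 active means every replicate shows inhibition above about 80%, whatever the replicate mean, limit read from the data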;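 further: 0% = DMSO neutral controls and 100% = 20 µM radicicol positive controls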
tim23-1 inh = growth inhibitors of tim23-1 mutant yeast; actives 1.3% (n = 330,000); inhibition, % at 20 µM; S. cerevisiae tim23-1 growth, BacTiter-Glo luminescence, 24 h; AID 463212;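 active means growth inhibition of the mutant yeast at or above 50%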;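 further: temperature-sensitive mutant grown at 25 °C; plate controls were DMSO-treated mutant yeast for no effect and medium wells lacking yeast for full effect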
tim10-1 inh = inhibits growth of tim10-1 mutant yeast | S. cerevisiae tim10-1 ts strain growth, BacTiter-Glo, 24 h | actives 2.2% (n = 330,000) | AID 463190 | inhibition, % at 20 µM;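 active means inhibition of at least 40%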;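 further: mutant grown at 25 °C; 0% = DMSO wells with yeast and 100% = wells holding no yeast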
tim10-1 conf = tim10-1 yeast growth inhibition, confirmed. shares compounds with tim10-1 inh. S. cerevisiae tim10-1 ts strain growth, BacTiter-Glo, 24 h. inhibition, % at 20 µM. actives 56% (n = 7,400);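 active means inhibition of yeast growth at or above a set limit in either of two repeat tests at 20 µM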;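 further: tim10-1 mutant grown at permissive 25 °C to find synthetic lethal compounds; 0% = DMSO yeast wells and 100% = medium wells without yeast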
An asterisk follows results filed as active; . = not tested or not shown. Most compounds without a hit are left out; they make up all but 4.6% or so of the library.

SMILES	TIM10 inh	V-ATPase pH	SKKanGAS inh	PfHsp90 yeast 2	tim23-1 inh	tim10-1 inh	tim10-1 conf
COC(=O)c1c(NC(=O)C(=O)N2CCOCC2)sc2c1CCCC2	10	1	-4	-10	49	52*	3
CC(C)(C)c1ccc(C(=O)NNc2cc(N3CCCCC3)nc(N3CCCCC3)n2)cc1	23	7	25	-61	34	40*	36*
CC(=O)Nc1nnc(-c2ccc3c(c2)CCCC3)o1	0	4	7	10	9	9	.
O=C1CC(N2CCN(S(=O)(=O)c3ccccc3F)CC2)C(=O)N1c1ccccc1Cl (stereo not drawn)	-2	2	.	5	-2	15	.
Cc1cccc(C(=O)O/N=C/c2c(N3CCOCC3)n(C)c3ccccc23)c1	25	.	-1	.	19	41*	15
O=C(CCc1ccc(S(=O)(=O)N2CCOCC2)cc1)Nc1ccc(F)cc1[N+](=O)[O-]	-8	3	.	.	5	-1	.
COC(=O)C1CCN(Cc2c(C(=O)N3C[C@@H](C)O[C@@H](C)C3)nc3ccc(Cl)cn23)CC1	10	0	0	2	7	-9	.
N=C1S/C(=C\c2ccco2)C(=O)N1c1ccc2c(c1)OCO2	0	-3	2	-16	12	1	.
COc1ccc(S(=O)(=O)NC(C)C(=O)N2CCCC2)cc1C (stereo not drawn)	8	1	-6	-12	-10	6	.
O=[N+]([O-])c1ccc(-c2cnc(SCc3ccccc3Cl)[nH]2)cc1	37	0	2	-7	43	31	.
Cc1ccc(-n2c(-c3ccccc3)c[n+]3c2CCc2ccccc2-3)c(C)c1	32	-2	.	.	18	43*	28
COc1ccc2nc3cc(Cl)ccc3c(Nc3cc(C(C)C)c(O)cc3C)c2c1	19	3	12	6	41	47*	37*
COc1ccc(OC)c(C2=NS(=O)(=O)N(C)C(C(=O)Nc3ccc(F)cc3F)=C2)c1	-4	-3	5	-39	26	42*	19
COc1ccc(OCCCC(=O)ON=C(N)c2ccccc2C)cc1	39	5	.	-26	39	44*	56*
Fc1cccc(CSc2ccc3nnc(-c4ccccn4)n3n2)c1	-15	-5	1	.	-8	30	.
CCC(C)OC(=O)C[N+](C)(C)CCOC1CC2CCC1(C)C2(C)C (stereo not drawn)	2	-2	6	-10	10	41*	-4
O=[N+]([O-])c1cc(CN2CCCC2)c2cccnc2c1O	.	-6	.	-22	.	.	.
N#C/C(=C\c1ccc(O)c(Br)c1)C(=O)NCc1ccccc1	19	1	4	-40	28	47*	17
CCCN(CC(=O)Nc1ccccc1C)C(=O)CCl	35	-2	-2	-7	31	41*	23
O=C(Nc1ccccc1Cl)C(Cl)C(=O)c1ccccc1 (stereo not drawn)	25	0	.	0	39	42*	31*
O=C(COC(=O)c1ccc(Cl)cc1O)NC(=O)C1CCCCC1	4	-2	-4	-20	-13	-42	.
CCNC(=S)NNC(=O)c1cc(CC(C)C)nc2ccccc12	16	-2	2	8	13	33	.
O=C(OCC(=O)N1CCN(c2ccccc2)CC1)c1ncc(Cl)c(Cl)c1Cl	21	-4	-6	-8	28	29	.
O=C(c1ccc(Cl)cc1)c1ccc(CN2C(=O)c3ccccc3C2=O)o1	23	0	6	-82	17	41*	12
COC(=O)c1ccc(NC(=S)NC(=O)c2cc(-c3ccccc3)nc3ccccc23)cc1	16	-1	8	-1	17	25	.
SMILES	TIM10 inh	V-ATPase pH	SKKanGAS inh	PfHsp90 yeast 2	tim23-1 inh	tim10-1 inh	tim10-1 conf
CCCCc1cc(=O)oc2cc(OCC(=O)NCc3ccccn3)ccc12	2	-2	-2	-19	23	48*	-2
O=C1CN(c2nc(-c3cccnc3)nc3sc4c(c23)CCCC4)CCN1	30	-7	10	.	-78	42*	15
CCc1nc(N)c(C#N)c(-c2cccn2C)c1C	-20	-1	3	8	9	41*	12
CCN(CC)C(=O)Oc1ccc2c(=O)c(-c3ccccc3)coc2c1	25	2	-4	11	21	54*	41*
S=C(NCCN1CCOCC1)Nc1ccccc1Cl	11	-1	-8	-19	9	1	.
O=C(Nc1ccc(S(=O)(=O)N2CCCCC2)cc1)c1cccnc1Cl	20	2	1	25	22	42*	26
CC(C)C1O/C(=N/C(=O)Nc2ccc(Cl)c(Cl)c2)NC1=O (stereo not drawn)	36	-3	79*	.	50	57*	47*
COc1ccccc1C1=Nn2c(nnc2C2CCCCC2)SC1	-3	2	.	4	16	44*	19
CC(C)N(C(=O)[C@H]1CC(CC(=O)NCC23CC4CC(CC(C4)C2)C3)C(=O)N2CCc3c([nH]c4ccccc34)[C@]12C)C(C)C (stereo partly drawn)	10	-3	.	-16	25	25	.
Nc1ncnc2c1ncn2[C@@H]1O[C@H](CNC(=O)[C@@H]2CCC(=O)N2)[C@@H](O)[C@H]1O	-10	1	.	-6	32	19	.
O=C(Nc1ccc(F)cc1F)c1cccc(S(=O)(=O)N2CCCCC2)c1	12	-3	.	.	41	46*	22
O=C(CN1CCCCC1)NC(=O)NCc1ccccc1	1	2	0	-4	2	13	.
CCOC(=O)C1CCCN(C(=O)c2cc(S(=O)(=O)N3CCCCC3)c[nH]2)C1 (stereo not drawn)	1	0	-5	11	-5	-1	.
O=C(O)c1ccc(Cn2cc(/C=C\[N+](=O)[O-])c3ccccc32)o1	11	1	0	-7	8	-9	.
S=C(Nc1ccc(Br)cc1)NC1CCCC1	9	0	4	-21	26	28	.
O=C(NC(NNc1ccc([N+](=O)[O-])cc1)(C(F)(F)F)C(F)(F)F)c1ccccc1Cl	33	1	13	.	49	47*	25
Clc1ccccc1Nc1nnc(-c2ccncc2)s1	30	0	34	66	42	40*	41*
